Measurements from the supplement of paper PMC10849652.
Of roughly 8,800 targets only a part is listed; those with a hit were picked by preference. About 0.5% of all pairs of compound and target were hits.

Key:
Test in all cases: log2 fold change, soluble protein after heating vs DMSO (PISA); higher = thermal stabilisation; K562 lysate, 10 uM; active = over 0.2 and 3.5 SD of the protein, either way, in both replicates (recomputed)
alvocidib = compound: CN1CC[C@H](c2c(O)cc(O)c3c(=O)cc(-c4ccccc4Cl)oc23)[C@H](O)C1 [alvocidib]
In short: (§1)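 Dounce homogenisation of K562 pellets in PBS pH 7.4 with 1 mM MgCl2 produced a crude extract, used at 1 mg/mL protein. Exposure to 10 μM compound lasted 30 min, and aliquots were then heated for 3 min across 48°C-58°C, pooled and brought to 0.5% NP-40 at 4°C. The supernatant after 21,000xg for 90 min was quantified by TMTpro 16plex LC-MS/MS with channel sums equalised. Duplicate values are given as log-two fold change in thermal stability relative to solvent controls.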

Tubastatin A = compound: CN1CCc2c(c3ccccc3n2Cc2ccc(C(=O)NO)cc2)C1 [Tubastatin A]
In short: as §1

[1] = compound: CNC(=O)C1=CC=CC=C1NC2=NC(=NC=C2Cl)NC3=C(C=C(C=C3)N4CCOCC4)OC
In short: as §1

defactinib = compound: CNC(=O)c1ccc(Nc2ncc(C(F)(F)F)c(NCc3nccnc3N(C)S(C)(=O)=O)n2)cc1 [defactinib]
In short: as §1

[2] = compound: CNc1nc(-c2ccc3c(N)n[nH]c3c2)cc(N2C[C@@H](C(=O)NC3CCCCC3)CC[C@H]2C)n1
In short: as §1

encorafenib = compound: COC(=O)N[C@@H](C)CNc1nccc(-c2cn(C(C)C)nc2-c2cc(Cl)cc(NS(C)(=O)=O)c2F)n1 [encorafenib]
In short: as §1

[3] = compound: COC(=O)[C@H](CCSC)NC(=O)C1=C(C=C(C=C1)NC[C@H](CS)N)C2=CC=CC=C2
In short: as §1

alisertib = compound: COc1cc(Nc2ncc3c(n2)-c2ccc(Cl)cc2C(c2c(F)cccc2OC)=NC3)ccc1C(=O)O [alisertib]
In short: as §1

[4] = compound: COc1cc2nc(-c3cc(F)ccc3O)nc(N[C@@H]3CNC[C@H]3C(C)(C)O)c2cc1OC
In short: as §1

gefitinib = compound: COc1cc2ncnc(Nc3ccc(F)c(Cl)c3)c2cc1OCCCN1CCOCC1 [gefitinib]
In short: as §1

lapatinib = compound: CS(=O)(=O)CCNCc1ccc(-c2ccc3ncnc(Nc4ccc(OCc5cccc(F)c5)c(Cl)c4)c3c2)o1 [lapatinib]
In short: as §1

pictilisib = compound: CS(=O)(=O)N1CCN(Cc2cc3nc(-c4cccc5[nH]ncc45)nc(N4CCOCC4)c3s2)CC1 [pictilisib]
In short: as §1

crizotinib = compound: C[C@@H](Oc1cc(-c2cnn(C3CCNCC3)c2)cnc1N)c1c(Cl)ccc(F)c1Cl [crizotinib]
In short: as §1

[5] = compound: C[C@H](C1=CC=C(C=C1)C(=O)NC2=C3C=CNC3=NC=C2)N
In short: as §1

duvelisib = compound: C[C@H](Nc1ncnc2nc[nH]c12)c1cc2cccc(Cl)c2c(=O)n1-c1ccccc1 [duvelisib]
In short: as §1

gandotinib = compound: Cc1cc(Nc2cc(CN3CCOCC3)c3nc(C)c(Cc4ccc(Cl)cc4F)n3n2)n[nH]1 [gandotinib]
In short: as §1

tozasertib = compound: Cc1cc(Nc2cc(N3CCN(C)CC3)nc(Sc3ccc(NC(=O)C4CC4)cc3)n2)n[nH]1 [tozasertib]
In short: as §1

doramapimod = compound: Cc1ccc(-n2nc(C(C)(C)C)cc2NC(=O)Nc2ccc(OCCN3CCOCC3)c3ccccc23)cc1 [doramapimod]
In short: as §1

bafetinib = compound: Cc1ccc(NC(=O)c2ccc(CN3CC[C@H](N(C)C)C3)c(C(F)(F)F)c2)cc1Nc1nccc(-c2cncnc2)n1 [bafetinib]
In short: as §1

[6] = compound: Cc1cccc(CC(=O)N2CCc3c2ccc(-c2cn(C)c4ncnc(N)c24)c3F)n1
In short: as §1

Measured: log2 fold change

COQ9 (UniProt O75208)
Sequence of UniProt O75208 (O75208 whole entry, looked up): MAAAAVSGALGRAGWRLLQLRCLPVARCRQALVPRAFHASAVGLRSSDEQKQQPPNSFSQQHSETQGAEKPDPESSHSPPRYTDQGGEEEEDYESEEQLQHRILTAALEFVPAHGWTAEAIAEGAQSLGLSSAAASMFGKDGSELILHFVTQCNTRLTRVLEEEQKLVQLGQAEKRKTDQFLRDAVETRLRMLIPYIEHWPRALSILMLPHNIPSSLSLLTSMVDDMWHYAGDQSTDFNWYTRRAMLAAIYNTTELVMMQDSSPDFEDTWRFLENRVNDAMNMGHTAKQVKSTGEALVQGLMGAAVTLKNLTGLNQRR
inactive: alvocidib 0.002 | Tubastatin A -0.041 | [1] -0.035 | defactinib 0.023 | [2] 0.136 | encorafenib -0.021 | [3] 0.024 | alisertib 0.026 | [4] 0.025 | gefitinib -0.012 | lapatinib -0.033 | pictilisib -0.021 | crizotinib 0.014 | [5] 0.055 | duvelisib -0.052 | gandotinib -0.12 | tozasertib 0.02 | doramapimod -0.055 | bafetinib 0.032 | [6] 0.019

CTPS1 (UniProt P17812)
inactive: alvocidib 0.006 | Tubastatin A -0.101 | [1] -0.021 | defactinib 0 | [2] -0.048 | encorafenib 0.016 | [3] 0.038 | alisertib -0.019 | [4] -0.001 | gefitinib -0.015 | lapatinib -0.007 | pictilisib -0.015 | crizotinib -0.044 | [5] 0.004 | duvelisib -0.003 | gandotinib -0.052 | tozasertib -0.004 | doramapimod 0.005 | bafetinib 0.078 | [6] 0.015

CKAP5 (UniProt Q14008)
inactive: alvocidib 0.008 | Tubastatin A -0.076 | [1] 0.019 | defactinib 0.008 | [2] 0.003 | encorafenib 0.013 | [3] 0.074 | alisertib 0.012 | [4] 0.007 | gefitinib -0.005 | lapatinib 0.001 | pictilisib 0.013 | crizotinib -0.017 | [5] 0.004 | duvelisib 0.001 | gandotinib -0.053 | tozasertib 0.01 | doramapimod 0.011 | bafetinib 0.005 | [6] 0.015

COTL1 (UniProt Q14019)
inactive: alvocidib 0.021 | Tubastatin A 0.004 | [1] -0.021 | defactinib -0.04 | [2] -0.008 | encorafenib -0.033 | [3] -0.029 | alisertib -0.009 | [4] -0.001 | gefitinib -0.002 | lapatinib 0.007 | pictilisib 0.016 | crizotinib 0.045 | [5] 0.245 | duvelisib -0.009 | gandotinib -0.062 | tozasertib 0.024 | doramapimod -0.044 | bafetinib 0.102 | [6] -0.122

DNAAF5 (UniProt Q86Y56)
Sequence of UniProt Q86Y56 (Q86Y56 whole entry, looked up): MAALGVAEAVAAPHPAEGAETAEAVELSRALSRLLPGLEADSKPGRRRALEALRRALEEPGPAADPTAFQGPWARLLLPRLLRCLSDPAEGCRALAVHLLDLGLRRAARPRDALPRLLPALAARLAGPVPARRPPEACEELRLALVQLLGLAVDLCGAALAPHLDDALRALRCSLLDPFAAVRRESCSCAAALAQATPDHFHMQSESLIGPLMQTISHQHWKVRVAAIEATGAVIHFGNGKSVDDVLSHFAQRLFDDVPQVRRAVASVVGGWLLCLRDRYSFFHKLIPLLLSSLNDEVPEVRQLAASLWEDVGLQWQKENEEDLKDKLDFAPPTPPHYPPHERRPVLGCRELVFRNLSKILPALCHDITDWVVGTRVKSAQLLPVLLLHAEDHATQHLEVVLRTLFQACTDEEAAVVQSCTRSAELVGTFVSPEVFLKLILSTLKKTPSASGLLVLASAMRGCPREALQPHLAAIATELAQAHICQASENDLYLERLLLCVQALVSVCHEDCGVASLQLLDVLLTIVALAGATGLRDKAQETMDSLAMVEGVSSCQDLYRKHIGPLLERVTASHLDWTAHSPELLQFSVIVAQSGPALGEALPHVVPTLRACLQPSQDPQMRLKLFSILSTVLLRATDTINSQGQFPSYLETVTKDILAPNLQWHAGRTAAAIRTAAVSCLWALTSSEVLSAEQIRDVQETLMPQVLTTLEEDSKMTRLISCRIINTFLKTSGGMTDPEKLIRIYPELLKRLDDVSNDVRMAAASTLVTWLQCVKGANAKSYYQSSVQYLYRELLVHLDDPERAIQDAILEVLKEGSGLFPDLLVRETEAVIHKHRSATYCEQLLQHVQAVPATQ
inactive: alvocidib 0.024 | Tubastatin A -0.155 | [1] -0.011 | defactinib -0.009 | [2] -0.011 | encorafenib 0.073 | [3] 0.101 | alisertib 0.038 | [4] 0.012 | gefitinib -0.018 | lapatinib -0.03 | pictilisib -0.008 | crizotinib -0.104 | [5] 0.016 | duvelisib 0.021 | gandotinib -0.147 | tozasertib -0.055 | doramapimod 0.024 | bafetinib -0.066 | [6] 0.027

CUL1 (UniProt Q13616)
Sequence of UniProt Q13616 (Q13616 whole entry, looked up): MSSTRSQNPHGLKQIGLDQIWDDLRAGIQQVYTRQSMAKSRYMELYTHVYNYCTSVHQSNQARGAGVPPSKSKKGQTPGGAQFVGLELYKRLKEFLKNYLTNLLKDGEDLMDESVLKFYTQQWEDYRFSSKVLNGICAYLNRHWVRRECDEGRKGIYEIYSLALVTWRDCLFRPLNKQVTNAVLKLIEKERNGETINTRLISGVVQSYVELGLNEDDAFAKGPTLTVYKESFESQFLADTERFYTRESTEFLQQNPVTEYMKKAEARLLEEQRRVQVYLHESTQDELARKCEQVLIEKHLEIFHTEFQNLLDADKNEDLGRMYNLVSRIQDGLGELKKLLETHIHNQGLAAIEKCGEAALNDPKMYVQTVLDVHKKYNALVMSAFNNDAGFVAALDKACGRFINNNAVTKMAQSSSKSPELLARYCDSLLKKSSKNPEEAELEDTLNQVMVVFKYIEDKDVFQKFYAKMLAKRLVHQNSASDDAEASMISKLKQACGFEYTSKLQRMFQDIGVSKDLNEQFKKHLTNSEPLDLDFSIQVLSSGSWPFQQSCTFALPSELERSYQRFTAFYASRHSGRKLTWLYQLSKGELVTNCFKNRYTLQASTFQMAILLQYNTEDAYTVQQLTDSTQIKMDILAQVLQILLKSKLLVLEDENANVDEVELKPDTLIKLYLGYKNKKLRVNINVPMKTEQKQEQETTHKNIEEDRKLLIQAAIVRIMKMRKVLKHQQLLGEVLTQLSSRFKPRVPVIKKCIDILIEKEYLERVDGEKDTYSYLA
inactive: alvocidib -0.008 | Tubastatin A 0.008 | [1] 0.001 | defactinib -0.019 | [2] 0.013 | encorafenib 0 | [3] -0.042 | alisertib -0.01 | [4] 0.011 | gefitinib -0.038 | lapatinib -0.007 | pictilisib 0.004 | crizotinib 0.014 | [5] -0.007 | duvelisib 0.015 | gandotinib 0.03 | tozasertib -0.001 | doramapimod 0.01 | bafetinib 0.03 | [6] -0.002

CSTB (UniProt P04080)
Sequence of UniProt P04080 (P04080 whole entry, looked up): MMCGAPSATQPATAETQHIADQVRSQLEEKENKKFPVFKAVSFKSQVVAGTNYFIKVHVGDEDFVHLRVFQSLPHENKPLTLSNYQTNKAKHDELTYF
inactive: alvocidib -0.051 | Tubastatin A 0.089 | [1] -0.023 | defactinib 0.069 | [2] 0.011 | encorafenib 0.025 | [3] -0.011 | alisertib 0.023 | [4] -0.042 | gefitinib -0.143 | lapatinib 0.05 | pictilisib 0.003 | crizotinib -0.059 | [5] -0.235 | duvelisib 0.025 | gandotinib 0.147 | tozasertib -0.01 | doramapimod 0.107 | bafetinib 0.012 | [6] 0.104

CMBL (UniProt Q96DG6)
inactive: alvocidib 0.006 | Tubastatin A 0.001 | [1] -0.012 | defactinib -0.051 | [2] 0.013 | encorafenib -0.051 | [3] -0.009 | alisertib 0.001 | [4] 0.038 | gefitinib 0.03 | lapatinib -0.024 | pictilisib 0.076 | crizotinib 0.065 | [5] -0.162 | duvelisib 0.031 | gandotinib 0.127 | tozasertib 0.016 | doramapimod -0.021 | bafetinib -0.028 | [6] -0.001

CNP (UniProt P09543)
Sequence of UniProt P09543 (P09543 whole entry, looked up): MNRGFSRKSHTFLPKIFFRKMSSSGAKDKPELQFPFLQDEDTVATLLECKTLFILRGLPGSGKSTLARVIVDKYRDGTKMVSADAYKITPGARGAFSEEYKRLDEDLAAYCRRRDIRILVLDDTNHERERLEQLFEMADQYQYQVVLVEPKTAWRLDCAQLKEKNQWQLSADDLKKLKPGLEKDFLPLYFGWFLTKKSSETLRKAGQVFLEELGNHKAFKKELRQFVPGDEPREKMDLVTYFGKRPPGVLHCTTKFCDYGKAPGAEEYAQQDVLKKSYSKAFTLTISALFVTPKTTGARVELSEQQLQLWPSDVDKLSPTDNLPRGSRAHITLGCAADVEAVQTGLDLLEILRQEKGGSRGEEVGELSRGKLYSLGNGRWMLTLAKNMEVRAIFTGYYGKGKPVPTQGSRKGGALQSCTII
inactive: alvocidib -0.005 | Tubastatin A -0.06 | [1] 0.011 | defactinib 0.028 | [2] -0.03 | encorafenib 0.02 | [3] -0.003 | alisertib 0.029 | [4] 0 | gefitinib -0.025 | lapatinib 0.014 | pictilisib 0.015 | crizotinib -0.023 | [5] 0.002 | duvelisib -0.002 | gandotinib -0.047 | tozasertib 0.012 | doramapimod 0.039 | bafetinib -0.026 | [6] 0.022

CMIP (UniProt Q8IY22)
Sequence of UniProt Q8IY22 (Q8IY22 whole entry, looked up): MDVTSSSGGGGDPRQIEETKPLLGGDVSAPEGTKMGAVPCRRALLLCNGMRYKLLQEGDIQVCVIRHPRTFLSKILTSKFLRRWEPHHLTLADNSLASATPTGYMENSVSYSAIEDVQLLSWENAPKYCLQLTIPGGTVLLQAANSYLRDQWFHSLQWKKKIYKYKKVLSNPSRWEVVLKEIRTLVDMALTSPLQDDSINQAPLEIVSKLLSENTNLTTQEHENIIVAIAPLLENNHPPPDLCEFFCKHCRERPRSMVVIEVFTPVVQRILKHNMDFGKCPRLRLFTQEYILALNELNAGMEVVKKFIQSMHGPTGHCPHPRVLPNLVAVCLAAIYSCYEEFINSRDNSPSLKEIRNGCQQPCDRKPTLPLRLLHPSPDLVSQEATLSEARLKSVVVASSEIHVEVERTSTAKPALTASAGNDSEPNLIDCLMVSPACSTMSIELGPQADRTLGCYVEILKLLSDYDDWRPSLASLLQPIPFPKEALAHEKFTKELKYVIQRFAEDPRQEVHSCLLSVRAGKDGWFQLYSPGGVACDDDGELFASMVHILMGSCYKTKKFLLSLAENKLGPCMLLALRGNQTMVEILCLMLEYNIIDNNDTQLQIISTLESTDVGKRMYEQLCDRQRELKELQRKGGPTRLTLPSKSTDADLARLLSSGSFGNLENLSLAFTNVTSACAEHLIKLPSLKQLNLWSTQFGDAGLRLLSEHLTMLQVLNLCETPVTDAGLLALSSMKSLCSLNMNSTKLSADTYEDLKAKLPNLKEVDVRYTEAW
inactive: alvocidib 0.002 | Tubastatin A -0.161 | [1] 0.001 | defactinib 0.061 | [2] -0.015 | encorafenib 0.078 | [3] 0.025 | alisertib -0.012 | [4] -0.016 | gefitinib 0.007 | lapatinib 0.002 | pictilisib -0.013 | crizotinib -0.001 | [5] 0.046 | duvelisib -0.035 | gandotinib -0.062 | tozasertib 0.017 | doramapimod -0.094 | bafetinib -0.064 | [6] 0.002

DCP1A (UniProt Q9NPI6)
inactive: alvocidib -0.002 | Tubastatin A 0 | [1] 0.003 | defactinib 0.033 | [2] 0 | encorafenib 0.006 | [3] -0.046 | alisertib -0.074 | [4] 0.026 | gefitinib 0.022 | lapatinib -0.015 | pictilisib -0.015 | crizotinib -0.042 | [5] -0.008 | duvelisib 0.023 | gandotinib 0.003 | tozasertib -0.03 | doramapimod -0.031 | bafetinib 0.043 | [6] 0.089

DENND6A (UniProt Q8IWF6)
inactive: alvocidib -0.009 | Tubastatin A -0.072 | [1] -0.006 | defactinib 0.007 | [2] 0.103 | encorafenib 0.007 | [3] -0.134 | alisertib 0.059 | [4] -0.024 | gefitinib 0.047 | lapatinib -0.077 | pictilisib -0.079 | crizotinib 0.028 | [5] -0.013 | duvelisib -0.022 | gandotinib -0.006 | tozasertib -0.038 | doramapimod 0.054 | bafetinib -0.099 | [6] 0.086

DIAPH3 (UniProt Q9NSV4)
Sequence of UniProt Q9NSV4 (Q9NSV4 whole entry, looked up): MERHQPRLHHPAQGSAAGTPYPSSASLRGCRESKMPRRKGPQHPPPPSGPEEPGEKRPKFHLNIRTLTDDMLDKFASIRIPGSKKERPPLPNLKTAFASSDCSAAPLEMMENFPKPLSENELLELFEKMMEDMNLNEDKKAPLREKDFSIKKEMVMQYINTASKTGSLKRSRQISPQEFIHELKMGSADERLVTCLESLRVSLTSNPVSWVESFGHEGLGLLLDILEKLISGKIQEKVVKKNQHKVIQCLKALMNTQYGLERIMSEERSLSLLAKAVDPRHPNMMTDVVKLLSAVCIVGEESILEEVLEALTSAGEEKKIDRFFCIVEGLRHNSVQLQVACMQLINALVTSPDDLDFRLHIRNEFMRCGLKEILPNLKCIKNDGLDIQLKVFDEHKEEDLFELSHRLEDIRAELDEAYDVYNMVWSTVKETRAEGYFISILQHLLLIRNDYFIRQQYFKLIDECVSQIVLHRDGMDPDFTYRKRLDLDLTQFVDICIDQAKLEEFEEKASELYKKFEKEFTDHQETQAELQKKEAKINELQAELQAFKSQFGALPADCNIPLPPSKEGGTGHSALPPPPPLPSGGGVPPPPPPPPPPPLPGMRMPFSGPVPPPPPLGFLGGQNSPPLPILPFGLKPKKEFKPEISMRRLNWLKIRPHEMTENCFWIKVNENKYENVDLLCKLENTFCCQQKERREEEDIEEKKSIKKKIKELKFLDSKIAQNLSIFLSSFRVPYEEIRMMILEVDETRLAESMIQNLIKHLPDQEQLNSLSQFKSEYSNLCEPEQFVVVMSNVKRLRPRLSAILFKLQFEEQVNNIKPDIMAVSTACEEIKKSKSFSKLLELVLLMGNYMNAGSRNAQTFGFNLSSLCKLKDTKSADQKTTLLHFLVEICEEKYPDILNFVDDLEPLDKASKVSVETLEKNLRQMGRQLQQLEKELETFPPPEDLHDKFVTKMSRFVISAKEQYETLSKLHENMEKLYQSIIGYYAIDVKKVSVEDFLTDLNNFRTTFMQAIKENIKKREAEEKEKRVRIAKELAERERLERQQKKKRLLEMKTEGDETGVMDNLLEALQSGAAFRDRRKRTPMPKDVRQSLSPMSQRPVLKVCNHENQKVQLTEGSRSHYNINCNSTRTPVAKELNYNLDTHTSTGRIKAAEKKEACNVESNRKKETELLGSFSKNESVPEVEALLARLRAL
inactive: alvocidib 0.041 | Tubastatin A -0.195 | [1] 0.004 | defactinib -0.024 | [2] -0.027 | encorafenib 0.118 | [3] 0.085 | alisertib 0.056 | [4] -0.015 | gefitinib 0.06 | lapatinib 0.068 | pictilisib 0.005 | crizotinib 0.003 | [5] 0.039 | duvelisib -0.043 | gandotinib -0.102 | tozasertib -0.017 | doramapimod 0.036 | bafetinib -0.075 | [6] 0.135

COG2 (UniProt Q14746)
inactive: alvocidib -0.032 | Tubastatin A -0.114 | [1] -0.009 | defactinib 0.05 | [2] 0.028 | encorafenib -0.009 | [3] 0.052 | alisertib 0.021 | [4] -0.022 | gefitinib -0.039 | lapatinib -0.009 | pictilisib -0.03 | crizotinib -0.041 | [5] -0.025 | duvelisib 0.025 | gandotinib -0.118 | tozasertib 0.012 | doramapimod 0.009 | bafetinib -0.027 | [6] 0.02

CMSS1 (UniProt Q9BQ75)
Sequence of UniProt Q9BQ75 (Q9BQ75 whole entry, looked up): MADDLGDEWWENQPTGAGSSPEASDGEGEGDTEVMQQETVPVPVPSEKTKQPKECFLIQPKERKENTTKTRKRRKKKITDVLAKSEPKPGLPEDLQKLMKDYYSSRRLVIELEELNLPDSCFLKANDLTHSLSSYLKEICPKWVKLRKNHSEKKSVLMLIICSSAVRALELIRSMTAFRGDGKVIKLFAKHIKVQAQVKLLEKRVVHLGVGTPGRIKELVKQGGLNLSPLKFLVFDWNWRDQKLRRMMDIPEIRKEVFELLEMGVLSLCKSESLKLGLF
inactive: alvocidib 0.013 | Tubastatin A -0.036 | [1] -0.02 | defactinib -0.009 | [2] -0.032 | encorafenib 0.015 | [3] 0.024 | alisertib 0.02 | [4] 0.004 | gefitinib 0.025 | lapatinib 0.012 | pictilisib 0.016 | crizotinib -0.021 | [5] 0.176 | duvelisib -0.001 | gandotinib -0.086 | tozasertib 0.009 | doramapimod 0.015 | bafetinib -0.026 | [6] -0.015

DHRS11 (UniProt Q6UWP2)
Sequence of UniProt Q6UWP2 (Q6UWP2 whole entry, looked up): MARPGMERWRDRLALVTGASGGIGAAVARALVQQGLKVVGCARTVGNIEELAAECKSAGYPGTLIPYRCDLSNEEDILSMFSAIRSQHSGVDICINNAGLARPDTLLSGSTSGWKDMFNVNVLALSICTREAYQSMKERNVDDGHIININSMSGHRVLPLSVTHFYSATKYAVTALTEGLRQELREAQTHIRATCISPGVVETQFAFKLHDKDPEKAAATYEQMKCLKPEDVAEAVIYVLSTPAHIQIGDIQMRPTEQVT
inactive: alvocidib -0.001 | Tubastatin A -0.083 | [1] 0.055 | defactinib 0.021 | [2] 0.031 | encorafenib 0.024 | [3] 0.109 | alisertib -0.074 | [4] 0.031 | gefitinib -0.022 | lapatinib -0.017 | pictilisib 0.014 | crizotinib 0.024 | [5] -0.035 | duvelisib 0.024 | gandotinib -0.007 | tozasertib 0.028 | doramapimod -0.032 | bafetinib -0.051 | [6] -0.02
